From PubChem BioAssay (NCATS)
Records with an inconclusive call do not appear. Active and inactive are the calls of the source. The call rests on the fitted dose curve; in most records, active means well fitted curve in the direction sought with a large enough effect; inconclusive means small, poorly fitted or top-dose-only effect, or another doubt; inactive means no such curve, though single readings can be large; an effect the other way counts as inactive or inconclusive.

Experiments:
[1] = target: Rap guanine nucleotide exchange factor 3 (Homo sapiens) (UniProt O95398); assay: Confirmatory qHTS for agonist of cAMP-regulated guanine nucleotide exchange factor 3 (EPAC1) (AID 1645881);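 further: EPAC1 catalysed release of BODIPY-GDP from Rap1B seen as fluorescence loss; 100% = effect of cAMP agonist control; nearly all actives have a fitted effect of over 75% in size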
Rap guanine nucleotide exchange factor 3 (Homo sapiens), sequence (O95398 whole entry, looked up): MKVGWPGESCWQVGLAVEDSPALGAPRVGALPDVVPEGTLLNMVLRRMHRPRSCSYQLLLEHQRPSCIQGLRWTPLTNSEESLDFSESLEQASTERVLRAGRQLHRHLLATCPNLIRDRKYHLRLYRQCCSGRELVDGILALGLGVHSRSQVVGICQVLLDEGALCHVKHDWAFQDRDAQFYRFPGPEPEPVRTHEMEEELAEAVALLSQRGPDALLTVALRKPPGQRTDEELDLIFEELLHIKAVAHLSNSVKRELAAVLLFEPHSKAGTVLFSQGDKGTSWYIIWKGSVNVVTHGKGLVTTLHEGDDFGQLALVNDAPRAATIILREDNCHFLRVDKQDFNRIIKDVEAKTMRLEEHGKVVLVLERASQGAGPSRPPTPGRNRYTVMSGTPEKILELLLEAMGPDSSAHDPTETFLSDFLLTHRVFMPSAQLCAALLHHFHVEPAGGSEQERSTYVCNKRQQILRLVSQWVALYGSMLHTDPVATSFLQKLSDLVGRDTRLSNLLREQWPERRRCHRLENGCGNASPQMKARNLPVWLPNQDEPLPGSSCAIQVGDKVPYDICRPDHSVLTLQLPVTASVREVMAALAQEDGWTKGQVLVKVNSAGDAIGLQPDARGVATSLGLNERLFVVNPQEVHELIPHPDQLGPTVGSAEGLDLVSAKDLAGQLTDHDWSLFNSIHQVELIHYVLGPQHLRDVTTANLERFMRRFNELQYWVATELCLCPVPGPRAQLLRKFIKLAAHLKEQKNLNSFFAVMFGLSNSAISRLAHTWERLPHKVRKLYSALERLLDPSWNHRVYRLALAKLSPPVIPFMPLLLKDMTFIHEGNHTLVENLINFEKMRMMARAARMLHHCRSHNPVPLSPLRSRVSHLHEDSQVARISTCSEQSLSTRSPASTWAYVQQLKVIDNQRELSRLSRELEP

[2] = target: Rap guanine nucleotide exchange factor 4 (Homo sapiens) (UniProt Q8WZA2); assay: Confirmatory qHTS for agonist of cAMP-regulated guanine nucleotide exchange factor 4 (EPAC2) (AID 1645884);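 further: nucleotide exchange releases bodipy-GDP from Rap1 and this lowers its fluorescence; nearly all actives have a fitted effect of over 65% in size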; further: potency means the concentration at half of the fitted maximal effect; on activation: on the % scale 0 is the no-effect control and ±100 the full control effect
Rap guanine nucleotide exchange factor 4 (Homo sapiens), sequence (Q8WZA2 whole entry, looked up): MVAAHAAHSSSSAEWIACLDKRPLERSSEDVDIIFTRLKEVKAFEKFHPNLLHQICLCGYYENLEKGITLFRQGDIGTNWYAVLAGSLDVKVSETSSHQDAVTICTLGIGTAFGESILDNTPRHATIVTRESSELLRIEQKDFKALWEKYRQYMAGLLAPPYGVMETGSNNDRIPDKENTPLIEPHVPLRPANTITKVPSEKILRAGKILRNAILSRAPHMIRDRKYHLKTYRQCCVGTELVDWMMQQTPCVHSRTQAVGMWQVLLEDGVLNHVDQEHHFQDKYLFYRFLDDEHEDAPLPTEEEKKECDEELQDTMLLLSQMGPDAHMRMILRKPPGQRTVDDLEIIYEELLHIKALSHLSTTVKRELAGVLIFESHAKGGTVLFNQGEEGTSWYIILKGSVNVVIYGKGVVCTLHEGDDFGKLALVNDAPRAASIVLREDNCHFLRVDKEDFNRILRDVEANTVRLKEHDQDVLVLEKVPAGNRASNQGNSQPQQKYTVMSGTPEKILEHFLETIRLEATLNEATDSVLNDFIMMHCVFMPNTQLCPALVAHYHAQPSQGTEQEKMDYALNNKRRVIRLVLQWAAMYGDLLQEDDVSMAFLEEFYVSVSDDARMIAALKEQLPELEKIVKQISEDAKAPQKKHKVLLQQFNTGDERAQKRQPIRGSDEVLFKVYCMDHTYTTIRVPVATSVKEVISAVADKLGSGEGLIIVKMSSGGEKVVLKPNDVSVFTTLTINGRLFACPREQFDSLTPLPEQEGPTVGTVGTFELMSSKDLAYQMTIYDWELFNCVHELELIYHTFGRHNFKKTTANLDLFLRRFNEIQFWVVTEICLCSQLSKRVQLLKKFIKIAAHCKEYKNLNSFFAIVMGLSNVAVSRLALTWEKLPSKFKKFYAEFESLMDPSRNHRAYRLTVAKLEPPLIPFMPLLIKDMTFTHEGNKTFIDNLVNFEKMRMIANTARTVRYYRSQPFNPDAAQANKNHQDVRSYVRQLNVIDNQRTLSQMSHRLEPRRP

[3] = target: Rap guanine nucleotide exchange factor 4 (Homo sapiens) (UniProt Q8WZA2); assay: Confirmatory qHTS for antagonist of cAMP-regulated guanine nucleotide exchange factor 4 (EPAC2) (AID 1645885); further: nearly all actives have a fitted effect of over 25% in size; further: potency means the concentration at half of the fitted maximal effect; on activity change, negative = inhibition: on the % scale 0 is the no-effect control and ±100 the full control effect
[4] = target: Rap guanine nucleotide exchange factor 3 (Homo sapiens) (UniProt O95398); assay: Counterscreen qHTS for antagonist of cAMP-regulated guanine nucleotide exchange factor 3 (EPAC1) (AID 1645888); further: % of control where 0% means no effect
Outline: (§1)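 Rap1B–BODIPY-GDP (250 nM) with 50 uM GDP; compounds pin-transferred to 9.74 nM–152 uM final (activator) or from 7.32 nM upwards (inhibitor). Fluorescence Ex/Em 480/540 nm read at 5 and 30 min, then after adding cAMP or buffer, at room temperature.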

[5] = target: Rap guanine nucleotide exchange factor 3 (Homo sapiens) (UniProt O95398); assay: Counterscreen qHTS for agonist of cAMP-regulated guanine nucleotide exchange factor 3 (EPAC1) (AID 1645889); further: nearly all actives have a fitted effect of over 40% in size; further: potency means the concentration at half of the fitted maximal effect; on activation: % of control where 0% means no effect
Outline: as §1

[6] = target: Rap guanine nucleotide exchange factor 3 (Homo sapiens) (UniProt O95398); assay: Confirmatory qHTS for antagonist of cAMP-regulated guanine nucleotide exchange factor 3 (EPAC1) (AID 1645880);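 further: plate controls were DMSO only for no effect and full effect of the ATA control for full effect; nearly all actives have a fitted effect of over 55% in size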
Outline: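 Released BODIPY-GDP fluoresces less than Rap1-bound BODIPY-GDP; the signal is followed at 480/540 nm at 5-min intervals over 30 min, after 5 min at room temperature. Reactions contain 100 nM EPAC1, 250 nM RAP1B-BODIPY-GDP and 50 uM GDP; results are normalized to ATA and DMSO.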

[7] = target: Tumor susceptibility gene 101 protein (Homo sapiens) (UniProt Q99816); assay: qHTS Assay for Iinhibitors of HIV-1 Budding by Blocking the Interaction of PTAP/TSG101: Hit Validation (AID 651600); further: nearly all actives have a fitted effect of over 70% in size; further: potency means the concentration at half of the fitted maximal effect; on activity change, negative = inhibition: on the % scale 0 is the no-effect control and ±100 the full control effect
Tumor susceptibility gene 101 protein (Homo sapiens), sequence (Q99816 whole entry, looked up, the tested form may be a part): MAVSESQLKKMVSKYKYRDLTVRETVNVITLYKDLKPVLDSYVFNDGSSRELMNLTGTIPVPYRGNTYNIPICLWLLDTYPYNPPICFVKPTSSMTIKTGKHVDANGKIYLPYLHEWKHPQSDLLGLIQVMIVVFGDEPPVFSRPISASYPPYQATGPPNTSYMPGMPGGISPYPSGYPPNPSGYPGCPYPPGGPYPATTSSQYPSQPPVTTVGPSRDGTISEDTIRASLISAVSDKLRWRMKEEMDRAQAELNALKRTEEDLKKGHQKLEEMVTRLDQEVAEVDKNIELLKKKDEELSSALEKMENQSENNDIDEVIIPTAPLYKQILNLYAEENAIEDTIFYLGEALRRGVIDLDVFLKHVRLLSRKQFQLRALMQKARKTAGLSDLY
Outline: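 Compounds are added to the Tsg101 binding domain (10 uM final) in pH 7.5 HEPES buffer. FITC-PTAP peptide follows at 50 nM final. After 20 min at r.t., polarized FITC emission is measured.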

O=C1NC(=O)N(Cc2ccccc2)C(=O)/C1=C\C=C\c1ccco1
inactive: Potency [1] | activation [2] 12.1% [at 17.1 µM, percent relative to cAMP agonist control] | activity change, negative = inhibition [3] 2.97% [at 12.7 µM] | activity change, negative = inhibition [4] -17.1% [at 30.8 µM]

Cn1cccc1/C=C1/C(=O)NC(=O)N(Cc2ccccc2)C1=O
inactive: Potency [1] | Potency [2] | Potency [3] | outcome [4] | Potency [5]

Cn1cc(/C=C2\C(=O)NC(=O)N(c3ccccc3)C2=O)c2ccccc21
inactive: Potency [6] | outcome [4] | Potency [5]
active: Potency [2] 112 µM | Potency [3] 95.3 µM

CCOC(=O)c1[nH]c2ccc(OC)cc2c1C(SCC(=O)O)c1ccc(C(F)(F)F)cc1 (centres undefined)
inactive: Potency [1] | activation [2] 2.9% [at 17.1 µM, percent relative to cAMP agonist control] | activity change, negative = inhibition [3] -9.73% [at 12.7 µM] | activity change, negative = inhibition [4] -0.779% [at 30.8 µM]

Cc1cccc(-n2c(O)c(/C=C/C=Nc3ccccc3)c(=O)[nH]c2=O)c1
active: Potency [3] 33.8 µM | Potency [5] 39.8 µM
inactive: Potency [6] | outcome [4]

Cc1ccc(OCCn2cccc2/C=C2/C(=O)NC(=O)N(Cc3ccco3)C2=O)cc1
inactive: Potency [1] | Potency [2] | Potency [3] | outcome [4]

CN1/C(=C\C=C2C(=O)NC(=S)NC2=O)C(C)(C)c2ccccc21
active: Potency [2] 100 µM
inactive: Potency [7] | Potency [6] | Potency [3] | outcome [4]

Cc1cc(/C=C2\C(=O)NC(=O)N(Cc3ccccc3Cl)C2=O)c(C)n1-c1ccc(C(=O)O)cc1
inactive: Potency [1] | activation [2] -9.15% [at 17.1 µM, percent relative to cAMP agonist control] | activity change, negative = inhibition [3] -6.02% [at 12.7 µM] | activity change, negative = inhibition [4] 4.25% [at 30.8 µM]

CC(c1ccccc1)(c1ccccc1)c1ccncc1
inactive: Potency [1] | activation [2] 0% [at 17.1 µM, percent relative to cAMP agonist control] | activity change, negative = inhibition [3] -28.4% [at 12.7 µM] | activity change, negative = inhibition [4] -6.49% [at 30.8 µM]

CC(=O)C1C2c3ccccc3O[C@@]1(C)N=c1s/c(=C/c3ccoc3)c(=O)n12 (some centres undefined)
inactive: Potency [1] | Potency [2] | Potency [3] | outcome [4]

Cc1cc2ccccn2c1C(C[N+](=O)[O-])c1c(F)cccc1Cl (centres undefined)
inactive: Potency [1] | Potency [2] | outcome [4]
active: Potency [3] 15.1 µM

CCN(CC)c1ccc(N=Cc2c(O)n(CCc3ccc(OC)c(OC)c3)c(=O)[nH]c2=O)cc1
inactive: Potency [6] | activity change, negative = inhibition [3] -5.1% [at 12.7 µM] | activity change, negative = inhibition [4] -17.1% [at 30.8 µM]

CCOC(=O)[C@]12Cc3ccccc3[C@H]1N(C(C)C)C(=O)c1cc(OC)ccc12
inactive: Potency [1] | activation [2] 1.3% [at 17.1 µM, percent relative to cAMP agonist control] | activity change, negative = inhibition [3] -28.9% [at 12.7 µM] | activity change, negative = inhibition [4] -13.8% [at 30.8 µM]

CCOC(=O)[C@]12Cc3cc(Cl)ccc3[C@H]1N(Cc1ccccc1)C(=O)c1ccccc12
inactive: Potency [1] | Potency [2] | Potency [3] | outcome [4]

Nc1ccc2ccc3cccc[n+]3c2c1
inactive: Potency [6] | Potency [3]
active: Potency [7] 4.11 µM | Potency [2] 100 µM | Potency [5] 39.8 µM

Cn1cccc1/C=C1\C(=O)NC(=O)N(Cc2ccccc2Cl)C1=O
inactive: Potency [1] | Potency [2] | Potency [3] | outcome [4] | Potency [5]

CCOC(=O)[C@]12Cc3cc(Cl)ccc3[C@H]1N(C(C)C)C(=O)c1ccccc12
active: Potency [3] 21.3 µM
inactive: Potency [1] | Potency [2] | outcome [4]

COc1cc2c(cc1OC)-c1c(OC)c(OC)cc3c1[C@H](C2)N(C)CC3
inactive: Potency [1] | activation [2] 9.51% [at 17.1 µM, percent relative to cAMP agonist control] | activity change, negative = inhibition [3] -6.31% [at 12.7 µM] | activity change, negative = inhibition [4] 10.1% [at 30.8 µM]

Nc1cc(Cl)c2nonc2c1[N+](=O)[O-]
inactive: Potency [1] | activation [2] 5.26% [at 17.1 µM, percent relative to cAMP agonist control] | activity change, negative = inhibition [3] 1.82% [at 12.7 µM] | activity change, negative = inhibition [4] -3.15% [at 30.8 µM]

CCOC(=O)[C@]12Cc3cc(OC)ccc3[C@H]1N(Cc1ccccc1)C(=O)c1ccccc12
active: Potency [3] 19 µM
inactive: Potency [1] | Potency [2] | outcome [4]

Cc1cc(C=C2C(=O)NC(=S)NC2=O)c(C)n1C1CCCC1
inactive: Potency [1] | Potency [2] | Potency [3] | outcome [4] | Potency [5]

Cc1cccc(-c2nc(CN3C(=O)CN=C(c4ccccc4)c4ccccc43)c(C)o2)c1
inactive: Potency [1] | Potency [2] | activity change, negative = inhibition [3] 48.3% [at 12.7 µM]

O=C1NC(=O)N(Cc2ccco2)C(=O)/C1=C\c1cccn1CCOc1ccc(Cl)cc1
inactive: Potency [1] | activation [2] 1.56% [at 17.1 µM, percent relative to cAMP agonist control] | activity change, negative = inhibition [3] -27.2% [at 12.7 µM] | activity change, negative = inhibition [4] -25.1% [at 30.8 µM]

Cn1cccc1/C=C1\C(=O)NC(=O)N(Cc2ccccc2)C1=O
inactive: Potency [1] | Potency [2] | Potency [3] | outcome [4]

COc1cc(-n2c(=S)[nH]c3ccc(C)cc3c2=O)c(Cl)cc1Cl
inactive: Potency [1] | activation [2] 8.75% [at 17.1 µM, percent relative to cAMP agonist control] | activity change, negative = inhibition [3] -17.7% [at 12.7 µM] | activity change, negative = inhibition [4] -20.5% [at 30.8 µM] | activation [5] 24.2% [at 30.8 µM]

COc1cc(/C=C/c2nc3ccccc3c(=O)n2-c2cccc(O)c2)ccc1O
inactive: Potency [1] | Potency [2] | Potency [3] | outcome [4]
